Laboratory results from PubChem BioAssay (NCI).
Several values for one entry are separate records, joined by “and”; a condition that tells them apart may be missing. Identical values can stand only once. About 83,000 compounds went through this panel and 20% of them were active in at least one assay; those are over-represented in the sample as a whole.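 Each cell line was grown in a 96-well plate and treated with one concentration of compound for 48 hours. Values below 10 were considered active.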 Unmarked numbers belong to inactive results. Activity calls are given as the source filed them.

What follows are compounds tested on HL-60(TB) leukemia (assay: NCI-60 one-dose screen, 48 h (100 = growth as untreated, 0 = no growth, -100 = all killed)). Settings: 10 µM unless noted.

Row | Compound | growth
1 | CC(C)OCc1cc(CN2CCN(c3cccc(Cl)c3)CC2)c(O)c2ncccc12 | -46% (active)
2 | NC(=O)c1cc2c3ccccc3ccn2c1-c1ccccc1 | -3.94% (active)
3 | COc1ccc(OC)c(NCC(=O)n2nc(/C=C\c3ccc(O)c(OC)c3)cc2/C=C\c2ccc(O)c(OC)c2)c1 | -8.64% (active)
4 | CCOC(=O)c1cc(C(=O)c2cc(OC)c(OC)c(OC)c2)n2ncccc12 | -32.5% (active)
5 | C/C(=N/O)c1ccc(F)cc1 | 102%
6 | CCC(/C=C\C(C)=O)CC | 104%
7 | Cc1ccc2nc(SCC(=O)Nc3ccc(-c4nc5ccccc5s4)c(Cl)c3)[nH]c2c1 | 111%
8 | CCCCCCCOc1c(OC)cc(C2CC(=O)Nc3c2c(C)nn3-c2nc3ccccc3[nH]2)cc1OC (stereo unspecified) | 10.5%
9 | O=C1c2cc3c(cc2-c2c1c1ccc(Cl)cc1c(=O)n2CCCNCCO)OCO3 | -64% (active)
10 | CCC(C)(O)c1ccc(C)cc1 (stereo unspecified) | 97.3%
11 | IC(I)I | 98.3%
12 | C[C@H]1[C@H](C)CC[C@]2(CO)CC[C@]3(C)C(=CC[C@@H]4[C@@]5(C)CCCNC(C)(C)[C@@H]5CC[C@]43C)[C@H]12 | -55% (active)
13 | COc1c(N)c2c(c([N+](=O)[O-])c1OC)C(=O)OC2 | 95.3%
14 | Nc1nc(N)c2nc(CNc3ccc(C(=O)NC(CCC(=O)O)C(=O)O)cc3)cnc2n1 (stereo unspecified) | 35.3% and 49.9%
15 | Cc1cc(Br)nnc1Br | 84.3%
16 | CCCCC1CCCCN1C(=O)OCC (stereo unspecified) | 128%
